Assay results as given in PubChem BioAssay (Tox21).
Several values for one entry are separate records, joined by “and”; a condition that tells them apart may be missing. Identical values can stand only once. Results filed as inconclusive are left out. Entries that show only a call come without a potency. Activity calls are given as the source filed them. Calls come from the whole dose curve.

assay: qHTS assay to identify small molecule antagonists of the estrogen receptor alpha (ER-alpha) signaling pathway using the BG1 cell line (AID 743080); settings: BG1Luc4E2 ERE-luciferase antagonist mode, luminescence; series mostly up to 70.3 µM;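 note: BG1 cells stimulated with 17beta-estradiol alongside compound; nearly all actives have a fitted effect of over 25% in size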
Excerpt: National Center for Advancing Translational Sciences [NCATS]
NIH Chemical Genomics Center [NCGC]
U.S. Environmental Protection Agency [EPA]
National Institutes of Environmental Health Sciences [NIEHS]
National Toxicology Program [NTP]
U.S. Food and Drug Administration [FDA]
Estrogen receptor (ER), a nuclear hormone receptor, plays an important role in development, metabolic homeostasis and reproduction. Endocrine disrupting chemicals (EDCs) and their interactions with steroid hormone receptors like ER causes disruption of normal endocrine function. Therefore, it is important to understand the effect of environmental chemicals on the ER signaling pathway. To identify ER antagonists, BG1-Luc-4E2 cell line (provided by Dr. Michael Denison from University of California) has been used to screen the Tox21 10K compound library. BG1Luc4E2 cell line endogenously expresses full-length ER-alpha and is stably transfected with a plasmid containing four estrogen responsive elements (ERE) upstream of a luciferase reporter gene.
Tox21 Assay Protocol Summary:
BG1-Luc-4E2 cells were cultured in phenol red free assay medium containing 10% charcoal stripped FBS for 5 days before the assay was performed. The cells were dispensed at 4,000 cells/4 uL of assay medium per well into white wall/solid-bottom 1536-well plates using a Multidrop Combi (ThermoFisher Scientific, Waltham, MA) dispenser. The assay plates were incubated at a 37C and 5% CO2 for 24 h, and then 23 nL of compounds dissolved in DMSO, positive controls or DMSO only was transferred to the assay plate using a Pintool station (Kalypsys, San Diego, CA), followed by addition of 1 uL of 17beta-estradiol in assay medium using a Flying Reagent Dispenser (Aurora Discovery, San Diego, CA). After the plates were incubated at 37 C and 5% CO2 for 21.5 h, 1 uL of CellTiter-Fluor reagent (Promega, Madison, WI) of measuring cytotoxicity was added using Flying Reagent Dispenser (FRD) to each well. The assay plates were incubated at 37 C and 5% CO2 for additional 30 min and the fluorescence intensity was quantified by a ViewLux plate reader (PerkinElmer, Shelton, CT). For measuring luciferase reporter gene activity, 4 uL of ONE-Glo reagent (Promega) was added to each plate using an FRD and luminescence was quantified by a ViewLux plate reader after 30 min incubation at room temperature.
Potency is the fitted concentration of half-maximal effect.

Structure (SMILES)	Potency
CCOC(=O)C(C)(C)Oc1ccc(Cl)cc1	inactive
Cc1cccc(Nc2cc(Cl)nc(SCC(=O)O)n2)c1C	inactive
CN(C)Cc1cc(CN(C)C)c(O)c(CN(C)C)c1	inactive
COc1cc(O)c(C(=O)c2ccccc2)cc1S(=O)(=O)O	inactive
CC(=O)OC/C=C(C)/C=C/C=C(C)/C=C/C1=C(C)CCCC1(C)C	inactive
CC(C)(C)NCC(O)c1ccc(O)c(CO)c1 (stereo not given)	inactive
CC1=C(/C=C/C(C)=C/C=C/C(C)=C/C(=O)O)C(C)(C)CCC1	335 nM (active) and 77 nM (active)
C=C(C)OC(C)=O	inactive
CCn1cc(C(=O)O)c(=O)c2ccc(C)nc21	inactive
COC(=O)c1ccc(C=O)cc1	inactive
COc1ccccc1O	inactive
CC(=O)/C=C/C1=C(C)CCCC1(C)C	inactive
CC1(C)O[C@@H]2[C@@H](CO[C@@]3(COS(N)(=O)=O)OC(C)(C)O[C@@H]23)O1	inactive
CN/C(=C\[N+](=O)[O-])NCCSCc1ccc(CN(C)C)o1	inactive
C=C(C)C(N)=O	inactive
C=CC(=O)NC(C)(C)CS(=O)(=O)O	inactive
Cc1c(N(C)C)c(=O)n(-c2ccccc2)n1C	inactive
C[C@]12C[C@H](O)[C@H]3[C@@H](CCC4=CC(=O)CC[C@@]43C)[C@@H]1CC[C@@H]2C(=O)CO	inactive
CC(=O)Oc1ccccc1C(=O)O	inactive
CCCCCCCCCCCCCCCCCC(=O)OCC(O)CO (stereo not given)	inactive

Structure (SMILES)	Potency
CC(=O)c1ccc(S(=O)(=O)NC(=O)NC2CCCCC2)cc1	inactive
Cc1cccc(C)c1O	inactive
CCCCOCCOCCOC(C)=O	inactive
CCN1CCCC1=O	inactive
C[C@]12C=CC(=O)C=C1CC[C@@H]1[C@@H]2C(=O)C[C@@]2(C)[C@H]1CC[C@]2(O)C(=O)CO	inactive
OCCCc1ccccc1	inactive
O=C(O)CN(CC(=O)O)CC(=O)O	inactive
Oc1cccc(O)c1	inactive
NC(=O)N1c2ccccc2C=Cc2ccccc21	inactive
Cc1cccc2ccccc12	inactive
NC(=O)N/N=C/c1ccc([N+](=O)[O-])o1	inactive
C/C=C/c1ccc(O)c(OC)c1	inactive
OC[C@@H](O)[C@@H](O)[C@H](O)[C@H](O)CO	inactive
CC1=NN(c2ccccc2)C(=O)C1	inactive
CC(=O)CCC(C)C	inactive
CCCCCCCCOc1ccc(C(=O)c2ccccc2)c(O)c1	12.3 µM (active) and 12.2 µM (active)
COC(=O)C1CCC(C(=O)OC)CC1 (stereo not given)	inactive
CC(C)Cc1ccc(C(C)C(=O)O)cc1 (stereo not given)	inactive
Cc1cnc(NC(=O)C2=C(O)c3ccccc3S(=O)(=O)N2C)s1	inactive
C=CCOC(=O)CC(C)C	inactive
